D3 ag: D3 dopamine receptor (human) agonism | D3R DiscoveRx beta-arrestin cells, luminescence, 90 min | max activation, % | hit rate 0.58% among 410,000; in the data active = max activation above about 30%
Target sequence (P35462 whole entry, looked up): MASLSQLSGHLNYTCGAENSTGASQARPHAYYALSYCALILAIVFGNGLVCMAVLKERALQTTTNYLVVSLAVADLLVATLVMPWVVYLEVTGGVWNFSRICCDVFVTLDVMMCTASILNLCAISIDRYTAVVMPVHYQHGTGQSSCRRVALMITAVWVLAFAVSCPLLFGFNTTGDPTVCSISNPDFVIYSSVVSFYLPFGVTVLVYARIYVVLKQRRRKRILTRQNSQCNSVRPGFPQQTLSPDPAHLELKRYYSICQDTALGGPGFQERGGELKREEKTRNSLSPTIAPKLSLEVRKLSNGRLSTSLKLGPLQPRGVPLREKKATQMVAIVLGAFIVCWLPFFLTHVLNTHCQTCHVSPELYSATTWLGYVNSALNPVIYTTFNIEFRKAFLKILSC
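Agonist-mode cell screen: cells plated at 1500/well and incubated overnight at 37 °C, then exposed to library compounds for 90 min at 37 °C. Detection reagent was added for 30–60 min at room temperature, and luminescence was read.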
a7 integrin act: integrin-mediated muscular dystrophy alleviation activation | alpha7betagal myoblasts, beta-gal FDG fluorescence, 48 h | Potency, µM (highest dose often 38.3 µM), actives largely listed as activators | hit rate 0.064% among 350,000; active = well fitted activation curve with a large enough effect; inconclusive = small, poorly fitted or top-dose-only effect; inactive = no such curve, though single readings can be large or run the other way; also: nearly all actives have a fitted effect of over 60% in size
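Alpha7betagal+/- myoblasts (passage 13) were plated 16-24 hr, then exposed to compounds (1:260 dilution of DMSO stock) for 48 hours at 37C. After MPER lysis, β-galactosidase reporter activity was read as FDG fluorescence (ex 480/em 540) after 30 minutes.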
DRD3 antagonist: D3 dopamine receptor (human) antagonism | max response, negative = inhibition, % | hit rate 2.5% among 360,000 | AID 652054 | D3R cells, DiscoveRx beta-arrestin luminescence, antagonist mode; hits give low values | P35462; in the data active = max response below about -50%; inconclusive = no clear call, values can overlap the other calls
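Cells expressing the human receptor were seeded at 1500 cells/well, incubated overnight at 37 degrees C in 5% CO2, then exposed to library compounds with dopamine controls for 90 minutes at 37 degrees C before luminescent detection.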
Large screens that a line does not name were inactive. Shown are actives, neighbours in structure and some others; about 2.9% of the full set was active somewhere.

Cc1ccc(-n2ncc(C#N)c2/N=C/N2CCN(C)CC2)cc1	DRD3 antagonist -75.9
Cc1ccc(C(=O)NCN2CCN(c3ccc(F)cc3)CC2)cc1	DRD3 antagonist inconclusive
COc1ccc(COCC(O)CN2CCCCC2)cc1OC (centres undefined)	none
COc1cc(C(=O)NCCCN2CCCC2=O)cc(OC)c1OC	none
CN1CCN(c2ccc(NC(=O)c3ccc(C(F)(F)F)cc3)cn2)CC1	a7 integrin act inconclusive
COc1ccc(/C=C2\CCc3ccccc3C2=O)cc1Cn1nc(C)cc1C	DRD3 antagonist -79.1
CCOc1cc(CN2CCSCC2)ccc1O	DRD3 antagonist inconclusive
CCCc1cc(C(=O)Nc2cccc([N+](=O)[O-])c2)cs1	none
c1ccc(CN2CCN(c3nc4ccccc4n4cnnc34)CC2)cc1	DRD3 antagonist -135
N#Cc1c(Nc2ccccc2Cl)s[nH]c1=O	DRD3 antagonist -65
COc1ccccc1CN1CC(C(=O)NC2CCCCC2)CC1=O (centres undefined)	none
Cc1ccc(Cl)cc1NC(=O)c1cc2ccccc2cc1O	D3 ag 36
COC(=O)c1c(NC(=O)/C=C/c2ccco2)sc2c1CCC2	none
Cc1nc2sccn2c(=O)c1S(=O)(=O)NCC1CCN(Cc2ccccc2Cl)CC1	none
COc1cc2sc3ccc(C#Cc4ccccn4)cc3c(=O)c2cc1OC	none
S=C(NCCc1ccccc1)NC1CC2CCC(C1)N2Cc1ccccc1 (centres undefined)	DRD3 antagonist -74
CCCn1c(COc2ccccc2)nc2ccccc21	none
CN(CC(=O)Nc1ccc(F)c(F)c1F)C(=O)/C=C/c1ccco1	none
O=C(CSc1nnc(Nc2ccccc2)s1)NCc1ccco1	none
Fc1ccccc1NC(=S)N1CCN(Cc2ccc3c(c2)OCO3)CC1	none
CCN(C1CCCCC1)S(=O)(=O)c1ccc(S(=O)(=O)N2CCN(CCC#N)CC2)cc1	DRD3 antagonist -53
c1ccc(C(=C2CCCO2)c2ccccc2)cc1	none
Cc1cc(C(=O)COC(=O)c2ccc(Br)o2)c(C)n1C	none
CCOC(=O)CN1C(C(=O)c2ccccc2)=C(OC(=O)c2ccccc2)c2ccccc2S1(=O)=O	D3 ag 49.5 (no result: a7 integrin act, DRD3 antagonist)
CCS(=O)(=O)c1ncc(Cl)c(C(=O)Nc2ccc(S(=O)(=O)N(C)c3ccccc3)cc2)n1	DRD3 antagonist inconclusive
COc1ccc(NC(=O)C2CCN(C(=O)Cc3ccccc3)CC2)cc1OC	none
CCCCn1nnnc1C(c1ccccc1)N1CCN(c2ccc(F)cc2)CC1 (centres undefined)	none (no result: a7 integrin act)
COc1ccc2ccccc2c1CN1CCN(C(=O)c2ccco2)CC1	D3 ag 48
COc1cc(C(C)=O)ccc1OCC(O)CN1CCN(c2ccc(F)cc2)CC1 (centres undefined)	DRD3 antagonist inconclusive
COc1cccc(OC)c1OCCN1CCN(C(c2ccccc2)c2ccccc2)CC1	DRD3 antagonist -109
CCOC(=O)c1c(NC(=O)C2=C(C)NC(=S)NC2c2ccc(F)cc2)sc(C)c1C (centres undefined)	none
CC(=O)Nc1ccc(Sc2ncccc2C(=O)Nc2cc(Cl)cc(Cl)c2)cn1	DRD3 antagonist -52.0
Cc1ccc(C(=O)NCC(=O)Nc2ccncc2)cc1	none
O=C(O)CC1S/C(=N/N=C/c2ccc(-c3ccc(Cl)c([N+](=O)[O-])c3)o2)NC1=O (centres undefined)	none
Oc1c(C(Nc2nccs2)c2ccc(C(F)(F)F)cc2)ccc2cccnc12 (centres undefined)	D3 ag 39
Cc1ccc(C(=O)NCCN2C3=NC[C@@H](Cc4ccccc4)N3C[C@H]2Cc2ccc(O)cc2)cc1Br	DRD3 antagonist -58
CCN1CCN(CCCNC(=O)Cn2nc(C)n3nc(-c4ccccc4)cc3c2=O)CC1	none
CCN(C(=O)c1cc(S(=O)(=O)N2CCCC2)ccc1C)C1CCS(=O)(=O)C1 (centres undefined)	a7 integrin act inconclusive
CC(CN1CCCCC1)OC(=O)c1ccc(Cl)cc1 (centres undefined)	DRD3 antagonist -56
CCOc1cc(CN2CCN(c3cccc(C(F)(F)F)c3)CC2)ccc1O	DRD3 antagonist -86
CC(=O)Oc1ccc([C@@H]2COc3c(ccc4c3C=CC(C)(C)O4)C2)c(OC(C)=O)c1	D3 ag 37.8
CCn1nc(C(=O)OCC(=O)c2c[nH]c3ccccc23)c2ccccc2c1=O	none
O=C(Nc1ccccc1C(=O)O)c1ccc(Cl)c(S(=O)(=O)N2CCOCC2)c1	none
COc1ccc(OC)c(NC(=O)CSc2nnc(-c3ccco3)n2-c2ccc(C(=O)O)cc2)c1	DRD3 antagonist inconclusive
O=C(NCc1cccnc1)c1ccc(-c2ccccc2[N+](=O)[O-])o1	DRD3 antagonist -55
COc1ccc(N2CCN(CCCNC(=O)CCC(=O)N3CCOc4ccc(Cl)cc43)CC2)cc1	DRD3 antagonist inconclusive
CCN(CCO)Cc1cn[nH]c1-c1ccc(C)c(C)c1	DRD3 antagonist -66.3
Cc1ccc2nc(Cl)c(CNCc3ccccc3)cc2c1	none
Cc1cc(C)c(NS(=O)(=O)c2cccc3cccnc23)c(C)c1	none
O=C(Nc1cnccn1)Nc1ccccc1Cl	none
CSc1nc2ccc(S(=O)(=O)Nc3c(C)n(C)n(-c4ccccc4)c3=O)cc2s1	none
CC(=O)Nc1ccc(CN(C)CC2CCCN(CCc3cccc(C(F)(F)F)c3)C2)cc1 (centres undefined)	none
Cc1cc(C)nc(NC(=O)Cc2cccs2)n1	none
O=C(Cc1ccccc1[N+](=O)[O-])NCC(O)c1ccc2c(c1)OCO2 (centres undefined)	none
CCSc1nnc(-c2ccc(S(=O)(=O)NCc3cccs3)cc2)o1	DRD3 antagonist -66
CN(C)c1ccc(C=C2C=Cc3ccccc32)cc1	none
COc1cc(C(=O)Nc2ccc3nc(N4CCN(C)CC4)cc(C)c3c2)cc(OC)c1OC	none
CC(C)(C)OC(=O)C[C@@H]1C/C=C\C[C@@H](CC(=O)N(CCO)Cc2ccccc2)C(=O)N2CCC[C@@H]2COC1=O	D3 ag 35.3
CCCCn1nc2cc(C(=O)NCc3ccc(OC)cc3)ccc2c1OCC	none
COc1ccc(-c2onc(C)c2C)cc1S(=O)(=O)N1CCN(c2cc(C)ccc2C)CC1	none (no result: a7 integrin act, DRD3 antagonist)
Cc1cccc2cc(C#N)c(N3CCN(C)CC3)nc12	DRD3 antagonist -72
CCS(=O)(=O)N1CCC2(CC1)OC(=O)C(C)=C2C(=O)NCc1ccc(OC)c(OC)c1	none (no result: a7 integrin act, DRD3 antagonist)
CC(C)(C)c1cnnn1-c1ccc(/C=N/Nc2ccc([N+](=O)[O-])cc2)cc1	DRD3 antagonist -56.6
Cc1ccc(-c2nc(CN3CCCCC3)cc(CN3CCCCC3)c2O)cc1	DRD3 antagonist -55
OC(COCc1ccccc1)CN1CCCC1 (centres undefined)	none
Cc1cc(C)c(S(=O)(=O)/N=C2/C=C(Sc3ncn[nH]3)C(=O)c3ccccc32)cc1C	DRD3 antagonist -68.7
Cc1ccc(C(=O)OCn2ncc(Cl)c(Cl)c2=O)cc1	DRD3 antagonist -50.7
COc1ccc(C(=O)Nc2ccc(Cl)cn2)cc1Cl	a7 integrin act inconclusive
